Source: PubChem BioAssay (NCI)
About 83,000 compounds went through this panel and 20% of them were active in at least one assay; those are over-represented in the sample as a whole.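 48-hour exposure, single concentration, 96-well plates; percent growth endpoint where 0 means no net growth. Active: below 10.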 Active and inactive are the calls of the source.

Columns and labels:
Experiment in all cases: NCI-60 one-dose screen, 48 h (100 = growth as untreated, 0 = no growth, -100 = all killed)
Conditions in all cases: 10 µM unless noted
SR leukemia = tested on: SR leukemia
RPMI-8226 leukemia = tested on: RPMI-8226 leukemia
OVCAR-8 ovarian = tested on: OVCAR-8 ovarian
OVCAR-5 ovarian = tested on: OVCAR-5 ovarian
OVCAR-4 ovarian = tested on: OVCAR-4 ovarian
SK-OV-3 ovarian = tested on: SK-OV-3 ovarian
IGROV1 ovarian = tested on: IGROV1 ovarian
OVCAR-3 ovarian = tested on: OVCAR-3 ovarian
HS 578T breast = tested on: HS 578T breast
NCI/ADR-RES ovarian = tested on: NCI/ADR-RES ovarian
T-47D breast = tested on: T-47D breast
BT-549 breast = tested on: BT-549 breast
MDA-MB-435 melanoma = tested on: MDA-MB-435 melanoma
SW-620 colon = tested on: SW-620 colon
MCF7 breast = tested on: MCF7 breast
HCT-116 colon = tested on: HCT-116 colon
HCC-2998 colon = tested on: HCC-2998 colon
KM12 colon = tested on: KM12 colon

Measured: growth

O=C(OC1CCCC1)c1ccccc1Cl
inactive: SR leukemia 104% | RPMI-8226 leukemia 102% | OVCAR-8 ovarian 111% | OVCAR-5 ovarian 96.2% | OVCAR-4 ovarian 107% | SK-OV-3 ovarian 108% | IGROV1 ovarian 106% | OVCAR-3 ovarian 112% | HS 578T breast 91.7% | NCI/ADR-RES ovarian 108% | T-47D breast 96% | BT-549 breast 104% | MDA-MB-435 melanoma 105% | SW-620 colon 106% | MCF7 breast 96.2% | HCT-116 colon 98.7% | HCC-2998 colon 103% | KM12 colon 105%

Nc1ncnc(Nc2ccc(C(F)(F)F)cc2)n1
inactive: SR leukemia 102% | RPMI-8226 leukemia 109% | OVCAR-8 ovarian 102% | OVCAR-5 ovarian 99.8% | OVCAR-4 ovarian 107% | SK-OV-3 ovarian 100% | IGROV1 ovarian 100% | OVCAR-3 ovarian 113% | HS 578T breast 108% | NCI/ADR-RES ovarian 104% | T-47D breast 96.8% | BT-549 breast 98.2% | MDA-MB-435 melanoma 99.9% | SW-620 colon 109% | MCF7 breast 96.6% | HCT-116 colon 95.3% | HCC-2998 colon 101% | KM12 colon 105%

COc1ccc2c(Cl)cc(NC(=O)Nc3c(C)cccc3C)nc2c1
active: OVCAR-4 ovarian -14.7% | SK-OV-3 ovarian -6.49%
inactive: SR leukemia 63.4% | RPMI-8226 leukemia 73% | OVCAR-8 ovarian 61.3% | OVCAR-5 ovarian 83% | IGROV1 ovarian 52.3% | OVCAR-3 ovarian 78.2% | HS 578T breast 57.2% | NCI/ADR-RES ovarian 78.2% | T-47D breast 62.2% | BT-549 breast 93.8% | MDA-MB-435 melanoma 83% | SW-620 colon 85.3% | MCF7 breast 75.7% | HCT-116 colon 63.8% | HCC-2998 colon 95.3% | KM12 colon 88.8%

Clc1ccc(C(SCc2ccccc2)SCc2ccccc2)cc1
inactive: SR leukemia 81% | RPMI-8226 leukemia 83% | OVCAR-8 ovarian 95.5% | OVCAR-5 ovarian 93.3% | OVCAR-4 ovarian 89% | SK-OV-3 ovarian 94.9% | IGROV1 ovarian 93.2% | OVCAR-3 ovarian 90.1% | HS 578T breast 93.4% | NCI/ADR-RES ovarian 98.9% | T-47D breast 79% | BT-549 breast 103% | MDA-MB-435 melanoma 97.9% | SW-620 colon 89.4% | MCF7 breast 93.8% | HCT-116 colon 76.3% | HCC-2998 colon 120% | KM12 colon 85.1%

Nc1ccn(C2CC(N)C(CO)O2)c(=O)n1 (stereo not given)
inactive: SR leukemia 54.5% | RPMI-8226 leukemia 31.5% | OVCAR-8 ovarian 45.6% | OVCAR-5 ovarian 108% | OVCAR-4 ovarian 86.7% | SK-OV-3 ovarian 69.6% | IGROV1 ovarian 87.1% | OVCAR-3 ovarian 115% | HS 578T breast 114% | NCI/ADR-RES ovarian 46% | T-47D breast 81.1% | BT-549 breast 71.8% | MDA-MB-435 melanoma 83.6% | SW-620 colon 88.8% | MCF7 breast 66.5% | HCT-116 colon 63.6% | HCC-2998 colon 74.8% | KM12 colon 97.4%

CC1(C)OC(=O)CC1=O
inactive: SR leukemia 89% | RPMI-8226 leukemia 93.4% | OVCAR-8 ovarian 97.4% | OVCAR-5 ovarian 101% | OVCAR-4 ovarian 106% | SK-OV-3 ovarian 91.6% | IGROV1 ovarian 107% | OVCAR-3 ovarian 113% | HS 578T breast 96.6% | NCI/ADR-RES ovarian 105% | T-47D breast 82% | BT-549 breast 98.1% | MDA-MB-435 melanoma 104% | SW-620 colon 100% | MCF7 breast 99.3% | HCT-116 colon 103% | HCC-2998 colon 100% | KM12 colon 102%

COc1cc(N)c2ncccc2c1Cl
inactive: SR leukemia 91.3% | RPMI-8226 leukemia 83.9% | OVCAR-8 ovarian 103% | OVCAR-5 ovarian 90.2% | OVCAR-4 ovarian 128% | SK-OV-3 ovarian 105% | IGROV1 ovarian 117% | OVCAR-3 ovarian 118% | HS 578T breast 130% | NCI/ADR-RES ovarian 112% | T-47D breast 101% | BT-549 breast 87.5% | MDA-MB-435 melanoma 111% | SW-620 colon 109% | MCF7 breast 104% | HCT-116 colon 95.3% | HCC-2998 colon 106% | KM12 colon 117%

O=[n+]1ccn([O-])c2ccccc21
inactive: SR leukemia 78.3% | RPMI-8226 leukemia 78.9% | OVCAR-8 ovarian 121% | OVCAR-5 ovarian 93.1% | OVCAR-4 ovarian 106% | SK-OV-3 ovarian 109% | IGROV1 ovarian 106% | OVCAR-3 ovarian 101% | HS 578T breast 89.4% | NCI/ADR-RES ovarian 103% | T-47D breast 92.4% | BT-549 breast 92.5% | MDA-MB-435 melanoma 101% | SW-620 colon 93.9% | MCF7 breast 95.8% | HCT-116 colon 95.7% | HCC-2998 colon 108% | KM12 colon 99%

O=C(O)Cc1ccc(Cl)cc1
inactive: SR leukemia 44.8% | RPMI-8226 leukemia 99.1% | OVCAR-8 ovarian 97.7% | OVCAR-5 ovarian 111% | OVCAR-4 ovarian 107% | SK-OV-3 ovarian 121% | IGROV1 ovarian 109% | OVCAR-3 ovarian 150% | HS 578T breast 99.6% | NCI/ADR-RES ovarian 109% | T-47D breast 117% | BT-549 breast 105% | MDA-MB-435 melanoma 97.3% | SW-620 colon 111% | HCT-116 colon 77.4% | HCC-2998 colon 108% | KM12 colon 113%

CC(=O)O[C@H]1CC[C@]2(C)C3=C(C(=O)C[C@H]2C1(C)C)[C@]1(C)CC[C@H]([C@H](C)CCC(=O)O)[C@@]1(C)CC3=O
inactive: SR leukemia 82.6% | RPMI-8226 leukemia 101% | OVCAR-8 ovarian 109% | OVCAR-5 ovarian 100% | OVCAR-4 ovarian 94.7% | SK-OV-3 ovarian 99.3% | IGROV1 ovarian 103% | OVCAR-3 ovarian 102% | HS 578T breast 119% | NCI/ADR-RES ovarian 100% | T-47D breast 91.5% | BT-549 breast 93.9% | MDA-MB-435 melanoma 98.7% | SW-620 colon 85.5% | MCF7 breast 89.6% | HCT-116 colon 99.2% | HCC-2998 colon 102% | KM12 colon 106%

C=CCC(O)C=C (stereo not given)
inactive: SR leukemia 84.4% | RPMI-8226 leukemia 105% | OVCAR-8 ovarian 101% | OVCAR-5 ovarian 108% | OVCAR-4 ovarian 106% | SK-OV-3 ovarian 94% | IGROV1 ovarian 103% | OVCAR-3 ovarian 108% | HS 578T breast 101% | NCI/ADR-RES ovarian 103% | T-47D breast 95.6% | BT-549 breast 104% | MDA-MB-435 melanoma 111% | SW-620 colon 104% | HCT-116 colon 105% | HCC-2998 colon 113% | KM12 colon 102%

CSc1nsc(N)n1
inactive: SR leukemia 98.4% | RPMI-8226 leukemia 114% | OVCAR-8 ovarian 105% | OVCAR-5 ovarian 107% | OVCAR-4 ovarian 104% | SK-OV-3 ovarian 105% | IGROV1 ovarian 97.6% | OVCAR-3 ovarian 110% | HS 578T breast 90.7% | NCI/ADR-RES ovarian 101% | T-47D breast 98.8% | BT-549 breast 100% | MDA-MB-435 melanoma 102% | SW-620 colon 92.9% | MCF7 breast 95.8% | HCT-116 colon 104% | HCC-2998 colon 106% | KM12 colon 101%

CCOC(=O)c1ccc(C(C)(C)C)cc1
inactive: SR leukemia 95.7% | RPMI-8226 leukemia 104% | OVCAR-8 ovarian 103% | OVCAR-5 ovarian 106% | OVCAR-4 ovarian 109% | SK-OV-3 ovarian 104% | IGROV1 ovarian 108% | OVCAR-3 ovarian 107% | HS 578T breast 114% | NCI/ADR-RES ovarian 108% | T-47D breast 105% | BT-549 breast 109% | MDA-MB-435 melanoma 108% | SW-620 colon 107% | HCT-116 colon 102% | HCC-2998 colon 100% | KM12 colon 105%

CCOC(=O)/C(C)=C\c1ccc(OC)c(OC)c1
inactive: SR leukemia 86.5% | RPMI-8226 leukemia 103% | OVCAR-8 ovarian 101% | OVCAR-5 ovarian 99.3% | OVCAR-4 ovarian 101% | SK-OV-3 ovarian 103% | IGROV1 ovarian 105% | OVCAR-3 ovarian 103% | HS 578T breast 108% | NCI/ADR-RES ovarian 100% | T-47D breast 90.2% | BT-549 breast 89% | MDA-MB-435 melanoma 102% | SW-620 colon 106% | MCF7 breast 101% | HCT-116 colon 94.2% | HCC-2998 colon 103% | KM12 colon 102%

S=c1nc(-c2ccccn2)c(-c2ccccn2)n[nH]1
inactive: SR leukemia 99.2% | RPMI-8226 leukemia 112% | OVCAR-8 ovarian 103% | OVCAR-5 ovarian 111% | OVCAR-4 ovarian 108% | SK-OV-3 ovarian 112% | IGROV1 ovarian 103% | OVCAR-3 ovarian 107% | HS 578T breast 105% | NCI/ADR-RES ovarian 102% | T-47D breast 93.9% | BT-549 breast 101% | MDA-MB-435 melanoma 110% | SW-620 colon 106% | MCF7 breast 96.9% | HCT-116 colon 100% | HCC-2998 colon 99.5% | KM12 colon 97.4%

Cc1ccc[n+](CCC(N)=O)c1
inactive: SR leukemia 59.8% | RPMI-8226 leukemia 102% | OVCAR-8 ovarian 103% | OVCAR-5 ovarian 93.8% | OVCAR-4 ovarian 87.4% | SK-OV-3 ovarian 94.7% | IGROV1 ovarian 98.7% | OVCAR-3 ovarian 111% | HS 578T breast 87.3% | NCI/ADR-RES ovarian 97.4% | T-47D breast 91.7% | BT-549 breast 110% | MDA-MB-435 melanoma 101% | SW-620 colon 96.7% | MCF7 breast 94.3% | HCT-116 colon 115% | HCC-2998 colon 93.1% | KM12 colon 91.1%
